Only some compounds are listed: those with a hit (about 2.9% of all), similar ones and a draw of the others.
D3 antag – D3 dopamine receptor (human) antagonism. D3R cells, DiscoveRx beta-arrestin luminescence, antagonist mode; hits give low values. max response, negative = inhibition, %. 360,000 tested, 2.5% active. AID 652054; in the data active = max response below about -50%; inconclusive = no clear call, values can overlap the other calls; note: % is set by controls: 0 for no effect and ±100 for the full control effect
Target sequence (P35462 whole entry, looked up): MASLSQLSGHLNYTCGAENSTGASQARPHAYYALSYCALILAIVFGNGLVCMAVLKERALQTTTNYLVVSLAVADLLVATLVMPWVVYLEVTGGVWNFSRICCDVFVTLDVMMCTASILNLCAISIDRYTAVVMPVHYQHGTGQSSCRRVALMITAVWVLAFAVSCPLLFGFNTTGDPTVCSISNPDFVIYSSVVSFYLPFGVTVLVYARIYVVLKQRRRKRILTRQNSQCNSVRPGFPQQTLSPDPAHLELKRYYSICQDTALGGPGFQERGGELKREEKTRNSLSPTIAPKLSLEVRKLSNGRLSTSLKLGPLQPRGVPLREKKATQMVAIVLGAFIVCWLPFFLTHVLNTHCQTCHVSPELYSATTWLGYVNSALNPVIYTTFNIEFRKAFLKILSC
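Cells plated overnight at 1500 cells/well, then exposed to library compounds with dopamine controls for 90 minutes at 37 degrees C. DiscoveRx reagent added for 30–60 minutes at room temperature; luminescence read, quantitative HTS format.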
DRD3 agonist – activates the human D3 dopamine receptor. P35462. D3R DiscoveRx beta-arrestin cells, luminescence, 90 min. max activation, %. 410,000 tested, 0.58% active. AID 652048; in the data active = max activation above about 30%; note: 0% is about no effect
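Cells at 1500/well, incubated overnight, then treated with pinned compounds (dopamine as control) for 90 min at 37 degrees C. DiscoveRx reagent added for 30 - 60 minutes at room temperature; luminescence read.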
a7 integrin act – activates integrin-mediated alleviation for muscular dystrophy. Potency, µM (highest dose often 38.3 µM), inactives show at the highest dose activation, actives largely listed as activators. 350,000 tested, 0.064% active. alpha7betagal myoblasts, beta-gal FDG fluorescence, 48 h; active = well fitted activation curve with a large enough effect; inconclusive = small, poorly fitted or top-dose-only effect; inactive = no such curve, though single readings can be large or run the other way;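 note: potency is the fitted concentration of half-maximal effect; 100% = response of the positive control SU9516; nearly all actives have a fitted effect of over 60% in size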
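alpha7betagal+/- myoblasts (passage 13, 250/well) treated 48 h at 37C with compounds at 1:260 dilution of DMSO stock. Lysed, then beta-galactosidase activity read as FDG fluorescence (ex 480/em 540) after 30 min, with pre-read for autofluorescence.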
The depositor's hits bear a star; ? = inconclusive; · = not tested or not shown.

SMILES	D3 antag	DRD3 agonist	a7 integrin act
Cc1c(NS(=O)(=O)c2ccc(N=NN(C)C)cc2)c(=O)n(-c2ccccc2)n1C	12	-1	?
O=C(CN1CCN(Cc2ccccc2)CC1)NCCNc1ccc([N+](=O)[O-])cn1	-19	-5	2%
CN1CCc2c(sc(/N=C/c3cc(Cl)ccc3O)c2C#N)C1	-50*	21	26%
COc1ccc(Cc2nnc(NC(=O)Nc3ccc(F)cc3)s2)cc1OC	4	-4	-19%
COc1ccc(C)cc1-n1c(SCC(=O)NCC2CCCO2)nc2c([nH]c3ccccc32)c1=O (centres undefined)	-3	-6	5%
Cc1ccccc1CN1CCN(CC2CC3C=CC2C3)CC1 (centres undefined)	-66*	-17	-3%
Cc1cccc(C)c1NC(=O)C(NC=O)c1ccc(Cl)cc1 (centres undefined)	-56*	-6	-15%
O=C(O)c1ccc(S(=O)(=O)/N=C2\C=C(Nc3ccccc3F)C(=O)c3ccccc32)cc1	-107*	-28	?
COC(=O)c1ccccc1-c1c2ccc(=N)cc-2oc2cc(N)ccc12	-64*	-36	-993%
O=C1C2CCCCN2C(=O)N1CCN1CCN(c2ccc([N+](=O)[O-])cc2)CC1 (centres undefined)	0	-15	-12%
CS(=O)(=O)N1CCN(CC2CC3C=CC2C3)CC1 (centres undefined)	-28	-28	-11%
Cc1ccc2nc(SCc3nc4cc(Cl)ccc4c(=O)[nH]3)[nH]c2c1	-21	2	7%
CC1(C(=O)Nc2ccc(Cl)c(Cl)c2)CCN1C(=O)Cc1cccc2ccccc12 (centres undefined)	-11	-9	·
CC(=O)Nc1ccc(NC(=O)c2ccc3c(c2)CCN3S(=O)(=O)c2ccc(C)cc2)cc1	·	4	·
COc1ccc(CCN(C(=O)c2ccc(F)cc2)C2=CC3CCC(C2)N3C)cc1OC (centres undefined)	-56*	2	0%
N#Cc1c(NC(=O)CN2CCOCC2)oc(-c2ccccc2)c1-c1ccccc1	-59*	-3	-43%
Cc1cc(Cl)ccc1OCC(=O)NNC(=O)C1CCN(c2ncnc3sc(C)c(C)c23)CC1	86	22	-35%
O=C(Nc1ccc2ccccc2c1)N1CCCN(CCOc2ccccc2)CC1	-78*	2	?
Cc1nnc(SCC(=O)Nc2ccc([N+](=O)[O-])cc2)n1CC1CCCO1 (centres undefined)	-9	-6	-1%
Clc1ccc(OCCCCCN2CCOCC2)cc1	17	-16	-16%
NC(=O)CC(NC(=O)Cc1ccc(Cl)cc1)c1ccc(NC2CCN(Cc3ccccc3)CC2)c([N+](=O)[O-])c1 (centres undefined)	0	-1	0%
CC(=O)Nc1nccc(-c2cc(-c3ccccc3)no2)n1	20	1	-20%
OC(c1ccc(F)cc1)c1ncc(-c2cccc3ccccc23)[nH]1 (centres undefined)	-23	-9	·
Cc1oc2c(c(=O)c1C)C(=O)CC(c1ccccc1)C2 (centres undefined)	9	4	11%
O=[N+]([O-])c1cccc(COc2cccc(CN3CCCC3)c2)c1	-18	-33	-7%
SMILES	D3 antag	DRD3 agonist	a7 integrin act
CCCCNC(=O)C1c2ccccc2OCC(=O)N1Cc1ccccn1 (centres undefined)	?	-5	·
O=C(O)/C=C/C(=O)Nc1ccc(OC(F)(F)F)cc1Br	10	4	11%
C=CCn1c2ccccc2c2nnc(SCCCn3c(=O)[nH]c4ccccc43)nc21	80	32*	-37%
Cc1ccccc1OCCCC(=O)NCc1ccco1	-123*	2	-10%
COc1cccc(NC(=O)C2(C)CCN2C(=O)Cc2ccc(-c3ccccc3)cc2)c1 (centres undefined)	29	10	·
C=CCOC(=O)/C(=C\c1ccc(OC)cc1)NC(=O)c1ccco1	-51*	-7	-3%
COc1ccccc1N1CCN(CC(=O)NCc2ccc(Cl)cc2)CC1	-70*	-7	?
Cn1nnc(NC(=S)NC(=O)c2cc3ccccc3o2)n1	-2	-17	10%
CC1(C(=O)O)CCCN(C(=O)C2(c3ccc(Cl)cc3)CCCC2)C1 (centres undefined)	13	3	·
O=C(C1=C[C@@H](c2coc3ccccc3c2=O)C[C@@H](OCc2ccc(CO)cc2)O1)N1CCN(Cc2ccc3c(c2)OCO3)CC1	14	-15	3%
CN(Cc1c(O)ccc2c1oc(=O)c1ccccc12)C1CCCCC1	-57*	-58	-17%
O=C(CSc1nc2c(c(=O)[nH]1)CN(Cc1ccc3c(c1)OCO3)CC2)Nc1cccc(Cl)c1	·	-1	·
Cc1ccc(CNC(=O)Cc2coc3cc(C)cc(C)c23)cc1	·	-4	·
Nc1ccccc1Nc1ccc([N+](=O)[O-])cc1[N+](=O)[O-]	4	4	0%
COc1ccc2c(c1)c1c(c(=O)n(CCc3ccccc3)c(=O)n1Cc1ccccc1)n2C	·	3	·
CCCCNC(=O)O[C@@H]1C[C@H]2CCCC(=O)N3CC[C@@H](C1)[C@@H]23	-4	33*	-38%
CN(C)C(=N)N=C(N)N	38	10	·
O=c1cc(COn2nnc3ccc(C(F)(F)F)cc32)nc2sccn12	4	5	-17%
O=[N+]([O-])c1cc(S(=O)(=O)C(F)(F)F)ccc1N1CCN(c2ccccc2)CC1	-54*	-20	10%
O=C1OC[C@@H]2CCCN2C(=O)[C@H](CC(=O)N(CCO)Cc2ccccc2)C/C=C\C[C@H]1Cc1ccc(F)cc1	12	-8	1%
O=C(NCCN1CCCC1)c1ccc(Cl)cc1	-98*	-11	-24%
CC(=O)Nc1c([N+](=O)[O-])cc2[nH]c(=O)[nH]c2c1[N+](=O)[O-]	?	-5	15%
Cc1cc(C)nc(NC(=O)c2ccc(Cl)cc2Cl)n1	-4	6	10µM*
Cc1ccccc1NC(=O)NCCCN1CCN(C)CC1	15	3	?
COc1ccc(C(=O)N2CCN(CCNC(=O)C(=O)Nc3ccc(F)cc3)CC2)cc1	-9	-8	1%
SMILES	D3 antag	DRD3 agonist	a7 integrin act
COc1ccccc1N1CCN(CC(=O)Nc2ccc(CN3CCCCC3)cc2)CC1	-65*	-27	-48%
Cc1ccn2c(=O)cc(COc3ccc(NC(=O)COc4ccccc4)cc3)nc2c1	·	8	·
Cc1cc(C)c2c(=O)cc(C(=O)Nc3ccccc3C(F)(F)F)oc2c1	·	9	·
C=CC[C@H](CC(=O)N(CCO)Cc1ccccc1)C(=O)N[C@H](C)COC(=O)[C@@H](CC=C)Cc1ccc(F)cc1	24	7	24%
CC(C)Nc1nc(NCCN2CCCC2)c2sc(-c3ccccc3)cc2n1	-65*	-11	·
OCCN1CCN(Cc2ccc3ccccc3c2)CC1	-16	-15	-26%
O=c1[nH]c(CSc2nnc(NCCCN3CCOCC3)s2)nc2cc(Cl)ccc12	-63*	-2	19%
CCCN(CCO)Cc1ccc(Br)cc1	-12	-12	-7%
COc1ccc(-n2nnnc2S(=O)(=O)CC(=O)N2CCCCC2)cc1	-98*	-9	-46%

Source: PubChem
